F508del corr: CFTR F508del correction in bronchial cells; CFBE cells, YFP halide quenching; stimulated with forskolin plus potentiator P3; % fluorescence drop versus neutral controls; 350,000 tested, 0.36% active; activity (quench increase), % at 7.58 µM;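 active means mean added fluorescence quench of at least 8% versus neutral control, with both replicates also reaching 8%; inconclusive means only one of the mean or replicate conditions met; inactive means mean below 8% and not both replicates reaching 8%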;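 further: cells transiently co-express mutant CFTR-F508del with the halide-sensitive YFP; corrector assay measuring rescue of mutant channel to the surface after 24 h compound exposure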
PAX8 inh HTS: inhibitors of PAX8 transcriptional activity in RMG-I cells. 360,000 tested, 1.2% active. inhibition, % at 12.6 µM. RMG-I TPO-luciferase reporter, SteadyGlo, 24 h. AID 652154;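 active means mean replicate inhibition at least 60% with every replicate also reaching 60%; inconclusive means only one of the two criteria is met; inactive means mean below 60% and not all replicates reaching 60%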;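 further: luciferase light reporting Pax8 driven TPO promoter activity; plate controls were median of neutral control wells for no effect and mitoxantrone controls for full effect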
EWS-Fli block: inhibitors of EWS/Fli oncoprotein transcriptional activity. 350,000 tested, 0.67% active. A673 NR0B1-luciferase reporter, viability-normalised. inhibition, % at 12.6 µM;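 active means mean inhibition of at least 50% after viability correction, with every replicate also passing that limit; inconclusive means mean reaches 50% but only one of two replicates passes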;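 further: firefly luciferase signal divided by Alamar Blue viability fluorescence both relative to DMSO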
LGR2 inh: inhibitors of bursicon-induced Drosophila LGR2 receptor cAMP signaling; 380,000 tested, 0.35% active; HEK293 LGR2, CRE-luciferase, bursicon-stimulated, 4 h; inhibition, % at 9.99 µM; AID 720647;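 active means drop in luminescence signal, shown as inhibition above about 50% in the replicate tests, limit read from the data, passing the limit was not always enough; inconclusive means probably only some replicates passing the limit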;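 further: agonist challenge used bursicon conditioned medium at about half maximal strength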
Starred values were filed as active, the others as inactive; u = inconclusive; x = not tested or not shown; ! = not confirmed by another sample. Compounds with a hit are over-represented: about 1.8% of the library has one in this group of screens.

SMILES | F508del corr | PAX8 inh HTS | EWS-Fli block | LGR2 inh
Cc1ccc(NC(=O)COC(=O)c2cccc3c2C(=O)c2ccccc2C3=O)c(C)c1 | x | 0 | x | -3
O=C(/C=C/c1ccco1)Nc1nc(-c2ccccc2)cs1 | 0 | 98* | -111 | -18
C[C@H](NC(N)=O)C(=O)Nc1ccc(OCc2ccccc2)cc1 | -1 | -118 | -96 | -54
CN(C)c1cccc(NC(=O)NC2(C)CCS(=O)(=O)C2)c1 (configuration not stated) | 0 | 15 | x | 9
CC(C)C(=O)NNC(=O)C1CC1(c1ccccc1)c1ccccc1 (configuration not stated) | -1 | 9 | 6 | 2
CCC(=O)N[C@H]1C=C[C@H](CC(=O)OC)O[C@H]1CO | -2 | -2 | -2 | -3
O=C(NCCN1CCN(c2ccccc2)CC1)Nc1ccccc1Br | 0 | 15 | 3 | 31
COCCn1c(C)cc(C(=O)CSc2nc3ccccc3s2)c1C | x | -7 | x | 61*
COc1cccc(S(=O)(=O)N(C)C[C@@H]2OCc3ccccc3-c3ccccc3C(=O)N([C@@H](C)CO)C[C@@H]2C)c1 | -3 | 91* | 0 | 22
CNc1nc(NCc2ccccc2)c2sccc2n1 | 2 | -3 | -2 | -10
CCC(=O)Nc1ccc(C(=O)Cn2ncc(Cl)c(Cl)c2=O)cc1 | -10 | 78* | 0 | 9
COc1ccc(N2C(=O)CN=C2Nc2nc(C)cc(C)n2)cc1 | x | 76* | x | x
Cn1cccc1C(C#N)(CC#N)c1cccc(F)c1C#N (configuration not stated) | 1 | -4 | -12 | 2
C[C@@H]1CN([C@H](C)CO)C(=O)Cc2cc(NC(=O)Nc3ccc(F)cc3)ccc2O[C@@H]1CN(C)S(=O)(=O)c1ccc(Cl)cc1 | -1 | 24 | 11 | 2
O=C(COC(=O)/C=C/c1ccco1)NCc1ccccc1 | 1 | -7 | 4 | -8
CC[C@]12c3[nH]c4ccc(Cl)cc4c3CCN1C(=O)[C@@H](CC(=O)NC/C=C(\C)CCC=C(C)C)C[C@@H]2C(=O)N1CCN(C(=O)C2CC2)CC1 | 3 | 75* | 8 | 2
O=Cc1[nH]c2ccccc2c1N(C(=O)CCl)c1ccc([N+](=O)[O-])cc1 | -3 | 90* | 18 | u
COc1cccc(S(=O)(=O)N(C)C[C@H]2OCc3ccccc3-c3ccccc3C(=O)N([C@H](C)CO)C[C@H]2C)c1 | -2 | -3 | 16 | 8
CCSc1nc2ccccc2n1C(=O)/C=C\c1ccc(OC)c(OC)c1 | x | 70* | x | x
COc1cccc(NC(=O)N(C)C[C@H]2Oc3cc(C#Cc4ccncc4)ccc3S(=O)(=O)N([C@H](C)CO)C[C@H]2C)c1 | 3 | 66* | 6 | -8
CCOCC(O)CS(=O)Cc1ccccc1 (configuration not stated) | x | x | x | 2
Cc1sc2ncnc(Sc3ccccc3C(=O)O)c2c1C | x | 7 | 1 | 13
CC(/C=C1\SC(=S)N(CCC(=O)Nc2ccc(O)cc2)C1=O)=C\c1ccccc1 | 2 | 74* | 3 | -12
CCCCC(=O)Nc1cc2nn(-c3ccc(OC)cc3)nc2cc1C | 0 | x | -60 | 10
C[C@@H]1CCCCO[C@@H](CN(C)CC2CC2)[C@H](C)CN([C@H](C)CO)C(=O)c2cc(NC(=O)Nc3ccc(C(F)(F)F)cc3)ccc2O1 | 1 | 44 | 37 | -8
SMILES | F508del corr | PAX8 inh HTS | EWS-Fli block | LGR2 inh
OCC[C@@H]1C[C@@H](O)[C@H](O)[C@@]2(Cc3ccccc3CO2)O1 | -1 | 14 | 11 | -4
C[C@@H]1CN([C@H](C)CO)C(=O)c2cc(/C=C/c3ccccc3)cnc2O[C@@H]1CN(C)C(=O)C1CC1 | -2 | 74* | -14 | -9
CN1\C(=C/C=C/C=C/C=[N+](C)C)C(C)(C)c2ccccc21 | 4 | 51 | 66* | x
COC(=O)c1cccc(NC(=O)Nc2ccc(Cl)cc2)c1 | x | -63 | 75* | -13
Cc1ccc(S(=O)(=O)N(C)C[C@H]2OCc3cnnn3CCCC(=O)N([C@@H](C)CO)C[C@H]2C)cc1 | 0 | 62*! | 5 | 7
C[C@@H]1CCCCO[C@H](CN(C)C(=O)Nc2ccc(C(F)(F)F)cc2)[C@@H](C)CN([C@@H](C)CO)C(=O)c2cc(NC(=O)Nc3ccc(C(F)(F)F)cc3)ccc2O1 | 1 | 89* | -4 | -2
C=CCC(=O)N1CCCC(CNC(=O)c2ccc(-c3ccccc3)cc2)C1 (configuration not stated) | 3 | -46 | -14 | -6
O=C(c1ccco1)n1c(=S)nc2ccccn21 | x | x | x | -28
CCCCC(=O)NC(c1ccccc1OC)c1ccc2cccnc2c1O (configuration not stated) | 0 | 88* | 40 | 20
Cc1ccc2nc(NC(=O)c3ccc(S(=O)(=O)N4CCCc5ccccc54)cc3)sc2c1 | x | 4 | x | 9
COc1ccccc1C#Cc1ccc2c(c1)O[C@@H](CN(C)Cc1ccncc1)[C@H](C)CN([C@@H](C)CO)S2(=O)=O | 2 | 101* | 34 | 41
CCOC(=O)c1ccc2ncc(C(=O)OCC)c(Nc3ccc(N4CCOCC4)cc3)c2c1 | x | 9 | -6 | 55*
Nc1ccc2ccc(NS(=O)(=O)N3CCCCC3)cc2c1 | 6 | 3 | 56* | 0
Cn1ncc2c(N)nc(NCCO)nc21 | -1 | 10 | -4 | -5
Cn1cnnc1SCC(=O)Nc1ccc(S(=O)(=O)N2CCOCC2)cc1 | 12* | -11 | -1 | -23
CCCCCCCCCCCCCC(=O)NO | -3 | 5 | 55* | 25
COc1ccc(-c2cc3nc(NCc4ccc(N(C)C)cc4)n(C)c(=O)c3s2)cc1OC | -4 | 6 | 9 | 74*
CCCCCCC(=O)O | 0 | x | -5 | 10
Cc1cc(-c2ccc(S(=O)(=O)N(C)c3ccc(C)c(C)c3)s2)on1 | 0 | 15 | x | 18
O=C(NCCCN1CCOCC1)c1sc2cc(Cl)ccc2c1Cl | 11* | -9 | 7 | -32
Nc1nc(Sc2ccc(C(F)(F)F)cc2[N+](=O)[O-])n[nH]1 | x | 23 | x | x
O=C(C[C@H]1C=C[C@H](NC(=O)C2CCOCC2)[C@H](CO)O1)NCc1ccccc1Cl | -1 | x | 0 | -2
COc1cc2c(cc1OC)C(COc1ccc(F)cc1)NCC2 (configuration not stated) | -1 | 56 | 7 | -12
Cc1ccc(S(=O)(=O)N2CCCN(c3nccc(C(F)(F)F)n3)CC2)cc1 | -1 | 11 | 10 | -6
CN(C)c1ccc(C=c2c3ccccc3n3c2c2ccccc2[n+]3C)cc1 | -10 | 88* | 8 | 30
Cc1cn2c(-c3cccnc3)nnc2s1 | x | 3 | x | x

Assay outcomes deposited in PubChem BioAssay by Broad Institute.
